From PubChem BioAssay
KCNQ2 block: inhibitors of rat KCNQ2 potassium channel | O88943 | CHO-K1 KCNQ2, FluxOR thallium flux, 20 min; active compounds read low | B-score at 10 µM | 310,000 compounds, 1.1% hits;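 active = fluorescence ratio B-score at most minus 3 library SDs, with starting brightness B-score within 2 library SDs, cut at about -5.5 in these data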
KCNQ2 pot: KCNQ2 (rat) channel potentiation; CHO-K1 KCNQ2, FluxOR thallium flux fluorescence; active compounds read high; B-score at 10 µM; 310,000 compounds, 0.54% hits; O88943;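 active = fluorescence ratio B-score at least 3 SD of library B-scores, with initial fluorescence B-score within 3 of them, cut at about 5.3 in these data; same plate scores as AID 2156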;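 also: B-score of peak minus minimum over baseline fluorescence ratio after K+ and Tl+ stimulus; positive B-score means potentiation of KCNQ2 with more thallium influx and brighter signal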
KCNQ2 inh conf: rat KCNQ2 channel inhibition, confirmatory screen | 1,000 compounds, 57% hits | AID 493025 | shares compounds with KCNQ2 block | KCNQ2-expressing cells, thallium flux; active compounds read low | activity change, negative = inhibition, % at 10 µM
KCNQ1 spec: selectivity of KCNQ2 inhibitors against human KCNQ1; KCNQ1-expressing cells, FluxOR thallium flux fluorescence; active compounds read low; shares compounds with KCNQ2 block; 1,000 compounds, 15% hits; activity change, negative = inhibition, % at 10 µM;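 active = activity change at least 3 SD of negative controls below their mean in both duplicate wells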;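 also: CHO cells stably transfected with KCNQ1 and depolarized by potassium stimulus; peak minus minimum fluorescence over baseline after thallium addition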
Target sequence (P51787 whole entry, looked up): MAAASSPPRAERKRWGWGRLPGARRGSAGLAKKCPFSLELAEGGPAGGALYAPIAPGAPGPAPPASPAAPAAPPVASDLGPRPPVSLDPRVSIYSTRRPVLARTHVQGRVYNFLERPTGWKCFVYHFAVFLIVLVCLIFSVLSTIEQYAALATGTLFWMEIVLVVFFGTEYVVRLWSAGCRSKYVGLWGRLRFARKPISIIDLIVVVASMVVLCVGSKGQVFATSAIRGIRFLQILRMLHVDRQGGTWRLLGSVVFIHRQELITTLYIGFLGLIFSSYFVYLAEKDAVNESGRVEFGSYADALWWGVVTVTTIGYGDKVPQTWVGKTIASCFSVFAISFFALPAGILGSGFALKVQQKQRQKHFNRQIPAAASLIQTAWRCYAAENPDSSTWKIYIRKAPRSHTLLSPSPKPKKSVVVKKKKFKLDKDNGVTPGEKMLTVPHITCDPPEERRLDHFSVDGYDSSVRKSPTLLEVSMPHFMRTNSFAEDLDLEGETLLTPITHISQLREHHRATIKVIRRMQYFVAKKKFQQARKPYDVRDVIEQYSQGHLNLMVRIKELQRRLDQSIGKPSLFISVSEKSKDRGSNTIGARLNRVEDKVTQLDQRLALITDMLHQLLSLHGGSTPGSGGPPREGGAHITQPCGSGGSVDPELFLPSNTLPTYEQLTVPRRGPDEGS
CHO Tl ctr: counter-screen for KCNQ2 inhibitors: effect in parental CHO cells | thallium flux counter-screen; active compounds read low | 1,000 compounds, 14% hits | shares compounds with KCNQ2 block | activity change, % at 10 µM
KCNQ2 inh confirm: rat KCNQ2 inhibition confirmed by electrophysiology. KCNQ2-expressing cells, automated patch clamp current. shares compounds with KCNQ2 block. calls only at 10 µM. 550 compounds, 49% hits
Numbers stand for hits; . = inactive; / = not tested or not shown; + = active, no number. Most compounds without a hit are left out; they make up all but 1.6% or so of the library. Unless noted, no rule for the calls is given here.

SMILES	KCNQ2 block	KCNQ2 pot	KCNQ2 inh conf	KCNQ1 spec	CHO Tl ctr	others
COCCCN(C(=S)Nc1cc(Cl)cc(Cl)c1)C(C)c1ccccn1 (stereo not drawn)	-8.5	.	.	.	.
O=C(O)CNS(=O)(=O)c1ccc2c(c1)Cc1cc(S(=O)(=O)NCC(=O)O)ccc1-2	.	/	/	/	/
COc1cccc(CN2CCN(C(=O)c3ccco3)CC2)c1	.	/	/	/	/
CN1C(c2ccccc2)CCOS1(=O)=O (stereo not drawn)	.	.	/	/	/
COc1ccc([C@@H]2[C@@H]3C(=O)N(C(C)(C)C)C(=O)[C@@H]3[C@]3(C)C(=O)N(c4cccc(Br)c4)C(=O)N23)cc1	.	.	/	/	/
NNC(=O)C(Cc1c[nH]c2ccccc12)NC(=O)c1ccccc1 (stereo not drawn)	.	.	/	/	/
Cc1ccc(C)c(C(=O)NC(C)c2ccc(-n3ccnc3)cc2)c1 (stereo not drawn)	.	.	/	/	/
CC(=O)Nc1ccc(C(=O)NCC2CCCCC2)cc1	.	.	/	/	/
Cc1ccc(Cn2c(SCC(=O)N(C)C3CCS(=O)(=O)C3)nc3ccccc3c2=O)cc1 (stereo not drawn)	.	.	/	/	/
O=C(NCc1ccc(F)cc1)C(c1ccccc1)c1ccccc1	.	/	/	/	/
O=C(CSc1ccc(Cl)cc1)N1CCN(c2c(Cl)cccc2[N+](=O)[O-])CC1	-8.2	.	.	.	.
COC(=O)CSc1nc(C2CC2)cc(C(F)(F)F)c1C#N	.	.	/	/	/
CN(C)S(=O)(=O)c1ccc(N2CCCC2)c(C(=O)Nc2ccc(C(N)=O)cc2)c1	.	/	/	/	/
O=C(CN1CCN(c2ccc(Cl)cc2)CC1)Nc1cccc(F)c1	.	/	/	/	/
CC(C)Cc1nc2n[nH]c(N)c2c2c1CCCC2	.	.	/	/	/
OC1CCN(c2c3c(nc4cc(-c5cccc(F)c5)nn24)CCCC3)CC1	.	/	/	/	/
CCCCCCCCC(=O)N/N=C/c1ccccn1	.	.	/	/	/
COc1ccc(O)c(C(=O)c2coc(=N)c(C(=O)Nc3ccc(SC(F)F)cc3)c2)c1	.	/	/	/	/
COC(=O)C(NC(=O)c1ccccc1)(Nc1nc(C)cs1)C(F)(F)F (stereo not drawn)	-8.5	.	.	.	.
C=CCC1(CC=C)CCCN1C(=O)C1CCC(=O)N(CCc2ccc(Cl)cc2)C1 (stereo not drawn)	-8.21	.	-29.0%	.	.	KCNQ2 inh confirm=+
CCC1CCCCN1CCCNC(=O)CCC(=O)N1CCOc2ccccc21 (stereo not drawn)	.	/	/	/	/
COc1ccccc1CNC(=O)Cn1c(=O)c2cccn2c2cccnc21	.	.	/	/	/
Cc1ccc(NC(=O)CN(C)C(=O)C2CC(=O)N(Cc3ccccc3)C2)cc1 (stereo not drawn)	.	/	/	/	/
CCOC(=O)c1ccc2c(c1)nc(COc1ccc3ccccc3c1)n2CC	-9.1	.	.	.	.
Cc1ccc2nc(-c3ccc(O)cc3)oc2c1	.	/	/	/	/
SMILES	KCNQ2 block	KCNQ2 pot	KCNQ2 inh conf	KCNQ1 spec	CHO Tl ctr	others
CCOC(=O)c1cnc(-n2nc(C)cc2C)nc1NC1CCCCC1	-8.9	.	-33%	.	.	KCNQ2 inh confirm=+
COc1ccc(CC2(CO)CCN(S(=O)(=O)c3cccc4cccnc34)CC2)cc1	.	.	/	/	/
CCCCNC(=O)N1CCN(c2ccnc3cc(Cl)ccc23)CC1	.	.	/	/	/
Cc1cc(OCC(=O)NC2CC(C)(C)NC(C)(C)C2)c2c(C)c(C)c(=O)oc2c1	.	.	/	/	/
COc1ccc2cc(/C=C/C(=O)N3CCN(CC(=O)N4CCCCCC4)CC3)ccc2c1	.	.	/	/	/
O=C(CNS(=O)(=O)c1ccc(Br)cc1)N1CCN(Cc2ccccc2)CC1	.	/	/	/	/
CCOC(=O)c1cn2nc(-c3ccc(OC)cc3)cc2nc1C1CCN(C(=O)OC(C)(C)C)CC1	-8.58	.	.	.	.
CCOC(=O)N1CCC(n2c(SCC(=O)NCCC3=CCCCC3)nc3ccccc3c2=O)CC1	-7.52	.	.	.	.
CCCCC(CC)COC1(c2ccccc2)OC(=O)c2ccccc21 (stereo not drawn)	-9.7	.	-33%	.	.	KCNQ2 inh confirm=.
CCC(=O)NC(=S)Nc1ccc(NC(=O)COc2ccc(Cl)c(C)c2)cc1	.	.	/	/	/
COc1ccc(/C=N/NC(=O)c2cccc(NC(=O)c3ccccc3Cl)c2)c(OC)c1	.	.	/	/	/
COc1ccc(-c2cc3c(=O)n(CC(=O)N4CCCC4)ncn3n2)cc1	.	/	/	/	/
O=C(/C=C/c1ccco1)NC(=S)Nc1ccccc1N1CCOCC1	-7.25	.	.	.	.
CCN(Cc1ccccc1)C(c1cccs1)c1nnnn1C1CCCCC1 (stereo not drawn)	-10.3	.	-33.5%	.	.	KCNQ2 inh confirm=.
CCCn1c(=O)c2c(C(=O)OCC)cc(-c3ccco3)nc2n(CCC)c1=O	.	/	/	/	/
C/C(=N\OCC(=O)NC12CC3CC(CC(C3)C1)C2)c1cc2ccccc2o1	-6.8	.	-38.5%	-37.0%	-27.0%	KCNQ2 inh confirm=.
O=c1c2ccccc2nc(COc2ccccc2)n1/N=C/c1ccco1	-10	.	.	.	.
Cc1cccc(-c2noc(CN(C)S(=O)(=O)c3cc(Cl)ccc3Cl)n2)c1	-11	.	.	.	.
O=C(CCNc1ccccc1)c1cccc([N+](=O)[O-])c1	-7.9	.	.	.	.
N#Cc1ccc(CSc2nnc(-c3ccncc3)n2CCc2ccccc2)cc1	.	/	/	/	/
O=C(CN1C(=O)/C(=C/c2ccco2)SC1=S)NC1CCS(=O)(=O)C1 (stereo not drawn)	.	.	/	/	/
Cc1cc(C)c(S(=O)(=O)N(C)CC(=O)N2CCCCC2)c(C)c1	.	/	/	/	/
COc1ccc(/C=N/NC(=O)c2cccnc2)cc1	.	/	/	/	/
CCn1c(C(=O)N2CCC(Cc3ccccc3)CC2)cc2sccc21	-7.2	.	.	.	.
Cc1ccc(N2CC(O)Cn3c2nc2c3c(=O)[nH]c(=O)n2C)cc1 (stereo not drawn)	.	/	/	/	/
SMILES	KCNQ2 block	KCNQ2 pot	KCNQ2 inh conf	KCNQ1 spec	CHO Tl ctr	others
CCN1CCN(S(=O)(=O)c2ccc(Cl)c(C(=O)Nc3cc(Cl)ccc3N3CCOCC3)c2)CC1	-6.72	.	.	.	.
CCOc1ccc(C(=O)N/N=C/c2ccc(-c3ccc(S(=O)(=O)Nc4ncccn4)cc3)o2)cc1	.	.	/	/	/
Cc1cc(C(F)(F)F)nc(SCCN2CCCCC2)c1C#N	.	.	/	/	/
CCN1CCN(CCCNC(=O)c2ccc(/C=C3/Sc4ccccc4N(Cc4ccccc4F)C3=O)cc2)CC1	.	/	/	/	/
C/C(=N\NC(=O)c1c[nH]c2ccccc12)c1ccc(C)o1	.	.	/	/	/
Cc1cc(C)c(C(=O)COC(=O)C2CC3CCCC(C2)C3=O)c(C)c1 (stereo not drawn)	.	/	/	/	/
CN(C)c1ccc(C(CNC(=O)c2cccs2)N(C)C)cc1 (stereo not drawn)	.	/	/	/	/
Cc1cccc(OCCCC(=O)N2CCCCCC2)c1C	.	/	/	/	/
O=C(NC1CCN(Cc2ccccc2)CC1)c1ccccc1OCc1ccccc1	.	/	/	/	/
O=C(COc1ccc(S(=O)(=O)NCc2ccccc2)cc1)NCc1cccnc1	.	/	/	/	/
O=C(CSc1nc(-c2ccc(F)cc2)cc(C(F)(F)F)n1)Nc1ccc2c(c1)OCO2	.	.	/	/	/
Cc1ccc2nc(-c3ccccc3)cc(C(=O)N(C)CC(=O)Nc3ccccc3Br)c2c1	-8.1	.	.	.	.
O=C(O)Cc1sc(Nc2cccc3ccccc23)nc1-c1ccc(Cl)cc1	-8.2	.	.	.	.
